± gives the standard deviation.
What was measured:
[1] = test system: MILI (PIWIL2) piRISC loaded with L1MC piRNA (26 nt); assay: pre-steady-state target cleavage rate (min^-1); guide: L1MC piRNA 5'p-UAACUAAAUACUAUGCAAGCUGUAGG; higher = faster piRNA-guided slicing of the target;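 note: 1 nM active piRISC with 0.1 nM target library at 33 °C single turnover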
Method in brief: (§1)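 Reactions were run for 0–8 or 0–960 min at 33 °C in HEPES–potassium acetate buffer, combining 1 nM active affinity-purified piRISC with one synthetic guide, […] transcribed, DNA-blocked target RNA library and, in some cases, 500 nM GTSF1 partner protein. Sequencing of uncleaved targets followed, with normalisation to depth and to weakly complementary targets. Three trials were pooled, k3 was capped at 0.0001 min^-1, and the pre-steady-state cleavage rate was taken from a burst-and-steady-state fit.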

[2] = test system: EfPiwi piRISC loaded with L1MC piRNA (26 nt); assay: pre-steady-state target cleavage rate (min^-1); auxiliary factor: 500 nM Ephydatia muelleri Gtsf1; guide: L1MC piRNA 5'p-UAACUAAAUACUAUGCAAGCUGUAGG; MIWI and MILI are mouse PIWI proteins and EfPiwi is from a freshwater sponge; tags in brackets are library labels; higher = faster piRNA-guided slicing of the target
Method in brief: as §1

[3] = auxiliary factor: 500 nM mouse GTSF1
[4] = auxiliary factor: none (no GTSF1)

Row | Sequence | pre-steady-state target cleavage rate [1, 3] | pre-steady-state target cleavage rate [1, 4] | pre-steady-state target cleavage rate [2]
1 | UCCUGGUACAGCUUGCAUAGUAUUUGGUUA | 0.205 ± 0.033 | 0.0142 ± 0.0043 | 0.00525 ± 0.002
2 | UCCUGGAACAGCUUGCAUUGUAAUUAGUUA | 0.184 ± 0.023 | 0.00389 ± 0.0028 | 0.00225 ± 0.0022
3 | UCCUCCUACAGCUUGCAAUGUAUUUAGUUA | 0.101 ± 0.015 | 0.00693 ± 0.0023 | 0.0107 ± 0.0042
4 | UCCUGCUAGCAGCUUGCAUAGUAUUUAGUUA | 0.259 ± 0.014 | 0.00955 ± 0.0024 | 0.0598 ± 0.016
5 | UCCUGGAACUGCUUGCAUAGUAAUUAGUUA | 0.159 ± 0.012 | 0.00625 ± 0.0021 | 0.0039 ± 0.0028
6 | UCCUGGAUGAGCUUGCAUAGUAUCUUAGUUA | 0.148 ± 0.017 | 0.00732 ± 0.0024 | 0.0147 ± 0.005
7 | UCCUGGAACAGCUUGGAAAGUAUUUAGUUA | 0.125 ± 0.0077 | 0.00969 ± 0.0023 | 0.0164 ± 0.0053
8 | UCCUGGAUCAGCUUAGCAUAGUAUUUAGUUA | 0.232 ± 0.018 | 0.00685 ± 0.0027 | 0.0874 ± 0.019
9 | UCCUGGAUGAGCUUGCUUAGUAUUUAGUUA | 0.17 ± 0.01 | 0.00685 ± 0.0025 | 0.00629 ± 0.0027
10 | UCCUGGAUCAGGUUGCAUAGUAUUUUGUUA | 0.101 ± 0.015 | 0.00364 ± 0.0028 | 0.00406 ± 0.0022
11 | UCCUGGAUGUUCUUGCAUAGUAUUUAGUUA | 0.0709 ± 0.01 | 0.0115 ± 0.003 | 0.173 ± 0.068
12 | UCCUGGAUCAGCUUGCAUAGUAUUUACGUUA | 0.243 ± 0.027 | 0.00431 ± 0.0028 | 0.0133 ± 0.0044
13 | UCCUGGAACAGGUUGCAUAGUAUUUAGUAA | 0.232 ± 0.02 | 0.00824 ± 0.0023 | 0.00828 ± 0.0031
14 | UCCUGGAACAGGUUGCAUAGUAAUUAGUUA | 0.206 ± 0.017 | 0.0075 ± 0.0018 | 0.0061 ± 0.0024
15 | UCCUGGAACAGCUUGCAUAGUCUUUAGUUA | 0.197 ± 0.016 | 0.00483 ± 0.0022 | 0.00979 ± 0.0029
16 | UCCUGGAUGAGCUGGCAUAGUAUUUAGUUA | 0.185 ± 0.016 | 0.0101 ± 0.0034 | 0.0103 ± 0.0035
17 | UCCUGGAACAGCUUGGAUAGUAAUUAGUUA | 0.21 ± 0.025 | 0.00493 ± 0.0022 | 0.00719 ± 0.0026
